# Measured values from PubChem BioAssay (Tox21).
# Values joined by “and” are separate entries in the source; they are usually repeats but may differ in a detail not shown here. Equal values may be shown once. Inconclusive results are not listed. A call without a number means that no potency is given here. The source holds several records for some structures; these can differ, active in one and inactive in another. Active and inactive are the calls of the source. Unless noted, calls follow the shape of the dose curve; as a rule, active = well fitted curve in the direction sought with a large enough effect in the repeat runs; inconclusive = weak or mixed curves; inactive = no such curve, though single readings can be large; an effect the other way counts as inactive or inconclusive. Starred links: 1 amine or outer side, 2 acyl side, 3 side chain; linkers in the order of their positions; H or OH if unused. Positions of bridges follow the written chain, without caps; N, C: chain ends. Non-standard residues stand in square brackets, D forms with d. Residues, ends and D or L forms follow the SMILES beside them. Chains are numbered I, II in the order given. Actinocin(9to1) = Cc1c2oc3c(C)ccc(C(=O)[*:1])c3nc-2c(C(=O)[*:2])c(N)c1=O; NMeV = CN[C@H](C(=O)O)C(C)C; Sar = CNCC(=O)O
# Legend:
# [1] = qHTS assay to identify small molecule agonists of the hypoxia (HIF-1) signaling pathway - cell viability counter screen (AID 1224844; calls by dose curve; also: nearly all actives have a fitted effect of over 50% in size)
# Outline: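 CellTiter-Glo luminescence read-out, 30 min RT, taken in the same wells as the beta-lactamase HRE reporter assay; HRE-bla ME-180 cells, 0.5% dialyzed FBS, 17 hr compound treatment at 37C, 5% CO2.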
# [2] = qHTS assay to identify small molecule agonists of H2AX (AID 1224845; active = well fitted activation curve with a large enough effect in the signal ratio in the repeat runs, not every such curve was filed as active; the % refers to the signal ratio; also: potency is read from the fitted curve at half-maximal effect)
# Outline: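 Phospho-H2AX Ser139 measured by HTRF (ex 320 nm; em 665 and 620 nm) after 24 hr antibody incubation. Compounds, 15 concentrations, 0.76% DMSO, were applied to CHO-K1 cells for 3hr at 37C before lysis.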
# [3] = qHTS assay to identify small molecule agonists of the hypoxia (HIF-1) signaling pathway (AID 1224846; active = well fitted activation curve with a large enough effect in the signal ratio in the repeat runs, not every such curve was filed as active; the % refers to the signal ratio)
# Outline: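 Beta-lactamase FRET read-out (CCF4-AM substrate) from ME-180 cells carrying an HRE-driven bla reporter, after 17 hrs compound exposure at 37C/5% CO2. Cells were seeded at 2,000 per well in 0.5% dialyzed FBS medium and preincubated 5 hrs.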
# [4] = qHTS assay to identify small molecule antagonists of the estrogen related receptor (ERR) signaling pathway from Tox21 library (AID 1224848); also: nearly all actives have a fitted effect of over 50% in size
# Outline: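 ERR cell line, 2,000 cells/well. 6 h settle, then compound (DMSO) added; 18 h at 37 C; ONE-Glo luminescence after 30 min RT.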
# [5] = qHTS assay to identify small molecule agonists of the estrogen related receptor (ERR) signaling pathway from Tox21 library (AID 1224849; calls by dose curve; also: nearly all actives have a fitted effect of over 15% in size); settings: ERR reporter cell line, ONE-Glo luciferase, 18 h
# Outline: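 Luminescence readout (ONE-Glo, 30 min RT) after 18 h compound exposure at 37 C of NTP-supplied ERR reporter cells; cells were plated 6 h before compound addition by pin tool.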
# [6] = qHTS RealTime-Glo MT Cell Viability Assay in HepG2 cells - 24 hour (AID 1224867); also: nearly all actives have a fitted effect of over 50% in size; also: potency is read from the fitted curve at half-maximal effect
# Outline: (§1)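 Cell number in HepG2 cultures estimated from NanoLuc luminescence generated by metabolic reduction of a prosubstrate by living cells. The homogeneous, nonlytic format allowed repeated reads at 0, 8, 16, 24, 32 and 40 h of compound exposure.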
# [7] = qHTS RealTime-Glo MT Cell Viability Assay in HEK293 cells - 32 hour (AID 1224868); also: nearly all actives have a fitted effect of over 50% in size; also: potency is read from the fitted curve at half-maximal effect
# Outline: (§2)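 Homogeneous bioluminescent viability format in HEK293 cells (600 cells/well). Following 5 h at 37 C/5% CO2, 23 nL compound was pintooled; the signal was measured repeatedly during 40 h incubation.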
# [8] = A CellTox Green Cytotoxicity Assay to monitor cytotoxicity in HEK293 cells - 0 hour (AID 1224869); also: nearly all actives have a fitted effect of over 50% in size
# Outline: (§3)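 Read-out: fluorescence of a cell-impermeant cyanine dye staining DNA of dead cells, proportional to cytotoxicity. HEK293, 600 cells/well with reagent, compound (23 nL DMSO) added after 5 h; reads at 0, 8, 16, 24, 32, 40 h.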
# [9] = qHTS RealTime-Glo MT Cell Viability Assay in HepG2 cells - 40 hour (AID 1224870); also: nearly all actives have a fitted effect of over 50% in size
# Outline: (§4)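 Real-time viability: cells seeded at 600 per well together with NanoLuc and cell-permeant prosubstrate, compounds added after 5 h incubation. Luminescence tracked at 0, 8, 16, 24, 32 and 40 h of exposure.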
# [10] = A CellTox Green Cytotoxicity Assay to monitor cytotoxicity in HEK293 cells - 40 hour (AID 1224871); also: nearly all actives have a fitted effect of over 45% in size; also: potency is read from the fitted curve at half-maximal effect
# Outline: as §3
# [11] = qHTS RealTime-Glo MT Cell Viability Assay in HepG2 cells - 8 hour (AID 1224873); also: nearly all actives have a fitted effect of over 55% in size; also: potency is read from the fitted curve at half-maximal effect
# Outline: as §4
# [12] = qHTS RealTime-Glo MT Cell Viability Assay in HEK293 cells - 40 hour (AID 1224874); settings: RealTime-Glo luminescence; max response: stronger effect = lower value; also: nearly all actives have a fitted effect of over 50% in size; also: potency is read from the fitted curve at half-maximal effect
# Outline: (§5)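 Luminescence readout at each listed time point; HEK293, 600 cells/well, RealTime-Glo MT reagent added with cells; compounds pinned (23 nL in DMSO) after 5 h at 37 C; continuous culture at 37 C.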
# [13] = A CellTox Green Cytotoxicity Assay to monitor cytotoxicity in HEK293 cells - 24 hour (AID 1224875); also: nearly all actives have a fitted effect of over 45% in size
# Outline: as §3
# [14] = A CellTox Green Cytotoxicity Assay to monitor cytotoxicity in HepG2 cells - 16 hour (AID 1224876); also: nearly all actives have a fitted effect of over 45% in size; also: potency is read from the fitted curve at half-maximal effect
# Outline: (§6)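 HepG2, 600 cells/well premixed w/ CellTox Green; 5 h settle, 37 C/5% CO2; pintool cpd add (DMSO); 37 C, 40 h; fluorescence read at 0, 8, 16, 24, 32, 40 h.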
# [15] = qHTS RealTime-Glo MT Cell Viability Assay in HepG2 cells - 32 hour (AID 1224877); also: nearly all actives have a fitted effect of over 55% in size; also: potency is read from the fitted curve at half-maximal effect
# Outline: as §1
# [16] = A CellTox Green Cytotoxicity Assay to monitor cytotoxicity in HepG2 cells - 24 hour (AID 1224878); also: nearly all actives have a fitted effect of over 45% in size
# Outline: as §6
# [17] = A CellTox Green Cytotoxicity Assay to monitor cytotoxicity in HepG2 cells - 40 hour (AID 1224879); also: nearly all actives have a fitted effect of over 40% in size; also: potency is read from the fitted curve at half-maximal effect
# Outline: as §6
# [18] = qHTS RealTime-Glo MT Cell Viability Assay in HEK293 cells - 0 hour (AID 1224880)
# Outline: as §5
# [19] = qHTS assay to identify small molecule agonists of H2AX - cell viability counter screen (AID 1224847; calls by dose curve; also: top concentration of the series differs between compounds; nearly all actives have a fitted effect of over 30% in size)
# Outline: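 Quantitative HTS viability measurement: CHO-K1 wild-type cells in serum (10% FBS) medium, short 3 hr drug exposure at 37C with 0.76% DMSO, CellTiter-Glo luminescent detection.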
# [20] = qHTS RealTime-Glo MT Cell Viability Assay in HEK293 cells - 16 hour (AID 1224872)
# Outline: as §2
smiles,measurement,setting,value
O=Cc1ccc(Cl)cc1,Potency,[1],inactive
same,Potency,[2],inactive
same,Potency,[3],inactive
same,Potency,[4],inactive
same,"activity change, positive = activation",[5]; at 92.4 µM (top of the series),-1.47% (inactive)
same,Potency,[6],inactive
same,Potency,[7],inactive
same,Potency,[8],inactive
same,Potency,[9],inactive
same,Potency,[10],inactive
same,Potency,[11],inactive
same,max response,[12],-1.8% (inactive)
same,Potency,[13],inactive
same,Potency,[14],inactive
same,Potency,[15],inactive
same,Potency,[16],inactive
same,Potency,[17],inactive
same,Potency,[18],inactive
Clc1ccc2c(c1)C(N1CCNCC1)=Nc1ccccc1O2,Potency,[1],inactive
same,Potency,[2],inactive
same,Potency,[19],inactive
same,Potency,[6],54.9 µM (active)
same,Potency,[7],43.6 µM (active) and 26.8 µM (active)
same,Potency,[8],inactive
same,Potency,[10],26.8 µM (active)
same,Potency,[11],inactive
same,Potency,[12],43.6 µM (active) and 23.9 µM (active)
same,Potency,[14],54.9 µM (active)
same,Potency,[15],54.9 µM (active)
same,Potency,[17],49 µM (active) and 26.8 µM (active)
same,Potency,[18],inactive
CC(C)CCOC(=O)c1ccc(N(C)C)cc1,Potency,[1],inactive
same,Potency,[2],inactive
same,Potency,[19],inactive
same,Potency,[4],inactive
same,"activity change, positive = activation",[5]; at 42.5 µM (top of the series),81.2% (active)
same,Potency,[6],inactive
same,Potency,[7],inactive
same,Potency,[8],inactive
same,Potency,[10],inactive
same,Potency,[20],inactive
same,Potency,[11],inactive
same,max response,[12],3.04% (inactive)
same,Potency,[13],inactive
same,Potency,[14],inactive
same,Potency,[15],inactive
same,Potency,[17],1.9 µM (active)
same,Potency,[18],inactive
O=C(Oc1ccccc1)c1ccccc1O,Potency,[1],inactive
same,Potency,[2],inactive
same,Potency,[19],inactive
same,Potency,[6],inactive
same,Potency,[7],inactive
same,Potency,[8],inactive
same,Potency,[10],inactive
same,Potency,[11],inactive
same,max response,[12],-18.8% (inactive) and -3% (inactive) and 3.05% (inactive)
same,Potency,[13],inactive
same,Potency,[15],inactive
same,Potency,[16],inactive
same,Potency,[17],inactive
same,Potency,[18],inactive
COc1ccc(COC(C)=O)cc1,Potency,[1],inactive
same,Potency,[2],inactive
same,Potency,[19],inactive
same,Potency,[4],inactive
same,"activity change, positive = activation",[5]; at 92.4 µM (top of the series),0.212% (inactive) and 1.93% (inactive)
same,Potency,[7],inactive
same,Potency,[8],inactive
same,Potency,[9],inactive
same,Potency,[10],inactive
same,Potency,[20],inactive
same,Potency,[11],inactive
same,max response,[12],5.85% (inactive)
same,Potency,[13],inactive
same,Potency,[14],inactive
same,Potency,[15],inactive
same,Potency,[16],inactive
same,Potency,[17],inactive
same,Potency,[18],inactive
NCCCCCC(=O)O,Potency,[1],inactive
same,Potency,[2],inactive
same,Potency,[19],inactive
same,Potency,[6],inactive
same,Potency,[7],inactive
same,Potency,[8],inactive
same,Potency,[9],inactive
same,Potency,[10],inactive
same,Potency,[20],inactive
same,Potency,[11],inactive
same,max response,[12],-0.0726% (inactive)
same,Potency,[13],inactive
same,Potency,[14],inactive
same,Potency,[15],inactive
same,Potency,[16],inactive
same,Potency,[17],inactive
same,Potency,[18],inactive
COc1nc(C)nc(Cl)c1NC1=NCCN1,Potency,[1],inactive
same,Potency,[2],inactive
same,Potency,[19],inactive
same,Potency,[7],inactive
same,Potency,[8],inactive
same,Potency,[9],inactive
same,Potency,[10],inactive
same,Potency,[20],inactive
same,Potency,[11],inactive
same,max response,[12],2.57% (inactive)
same,Potency,[13],inactive
same,Potency,[15],inactive
same,Potency,[17],inactive
same,Potency,[18],inactive
"Cc1c2oc3c(C)ccc(C(=O)N[C@@H]4C(=O)N[C@H](C(C)C)C(=O)N5CCC[C@H]5C(=O)N(C)CC(=O)N(C)[C@@H](C(C)C)C(=O)O[C@@H]4C)c3nc-2c(C(=O)N[C@@H]2C(=O)N[C@H](C(C)C)C(=O)N3CCC[C@H]3C(=O)N(C)CC(=O)N(C)[C@@H](C(C)C)C(=O)O[C@@H]2C)c(N)c1=O (I: T[dV]P[Sar][NMeV] / II: T[dV]P[Sar][NMeV]; ester I:1-I:C, II:1-II:C; linker I:N-II:N via Actinocin(9to1))",Potency,[1],inactive
same,Potency,[2],1.1 µM (active)
same,Potency,[19],inactive
same,Potency,[6],8.47 µM (active) and 2.68 µM (active)
same,Potency,[7],12 nM (active) and 21.3 nM (active)
same,Potency,[8],inactive
same,Potency,[10],inactive
same,Potency,[11],9.5 µM (active) and 10.7 µM (active)
same,Potency,[12],8.5 nM (active) and 16.9 nM (active)
same,Potency,[13],inactive
same,Potency,[14],inactive
same,Potency,[18],inactive
NC12CC3CC(CC(C3)C1)C2,Potency,[1],inactive
same,Potency,[2],inactive
same,Potency,[19],inactive
same,Potency,[6],inactive
same,Potency,[7],inactive
same,Potency,[8],inactive
same,Potency,[9],inactive
same,Potency,[10],inactive
same,Potency,[20],inactive
same,Potency,[11],inactive
same,max response,[12],6.54% (inactive)
same,Potency,[13],inactive
same,Potency,[14],inactive
same,Potency,[15],inactive
same,Potency,[16],inactive
same,Potency,[17],inactive
same,Potency,[18],inactive
C#CC(C)(CC)OC(=O)c1ccccc1C(=O)O (stereo unspecified),Potency,[1],inactive
same,Potency,[2],inactive
same,Potency,[19],inactive
same,Potency,[4],inactive
same,"activity change, positive = activation",[5]; at 42.5 µM (top of the series),0.513% (inactive)
same,Potency,[7],inactive
same,Potency,[8],inactive
same,Potency,[9],inactive
same,Potency,[10],inactive
same,Potency,[20],inactive
same,Potency,[11],inactive
same,max response,[12],0.788% (inactive)
same,Potency,[13],inactive
same,Potency,[14],inactive
same,Potency,[15],inactive
same,Potency,[16],inactive
same,Potency,[17],inactive
same,Potency,[18],inactive
NCCO,Potency,[1],inactive
same,Potency,[2],inactive
same,Potency,[19],inactive
same,Potency,[7],inactive
same,Potency,[8],inactive
same,Potency,[9],inactive
same,Potency,[10],inactive
same,Potency,[20],inactive
same,Potency,[11],inactive
same,max response,[12],-3.29% (inactive) and 1.65% (inactive)
same,Potency,[13],inactive
same,Potency,[14],inactive
same,Potency,[15],inactive
same,Potency,[16],inactive
same,Potency,[17],inactive
same,Potency,[18],inactive
CC(=O)CC(=O)Nc1ccc2[nH]c(=O)[nH]c2c1,Potency,[1],inactive
same,Potency,[2],inactive
same,Potency,[19],inactive
same,Potency,[4],inactive
same,"activity change, positive = activation",[5]; at 92.4 µM (top of the series),4.73% (inactive)
same,Potency,[7],inactive
same,Potency,[8],inactive
same,Potency,[9],inactive
same,Potency,[10],inactive
same,Potency,[20],inactive
same,Potency,[11],inactive
same,max response,[12],-1.76% (inactive)
same,Potency,[13],inactive
same,Potency,[15],inactive
same,Potency,[16],inactive
same,Potency,[17],inactive
same,Potency,[18],inactive
c1ccc2cc3c(ccc4ccccc43)cc2c1,Potency,[1],inactive
same,Potency,[2],inactive
same,Potency,[19],inactive
same,Potency,[6],inactive
same,Potency,[7],inactive
same,Potency,[8],inactive
same,Potency,[10],inactive
same,Potency,[20],inactive
same,Potency,[11],inactive
same,max response,[12],0.679% (inactive)
same,Potency,[13],inactive
same,Potency,[15],inactive
same,Potency,[16],inactive
same,Potency,[17],21.9 µM (active) and inactive
same,Potency,[18],inactive
